Reference: paper PMC4552634, “A New Set of Chemical Starting Points with Plasmodium falciparum Transmission-Blocking Potential for Antimalarial Drug Discovery” (PLoS ONE, 2015)
Among all 13,000 compounds or so, about 3,200 (25%) showed an effect of 50% or more. This is one part of the list.

The compounds below were run on P. falciparum stage V gametocytes. Settings: 48 h, 5 µM; inhibitor.
Design: BacTiter-Glo ATP luminescence viability of purified stage V gametocytes in 384-well plates, per cent inhibition versus DMSO

Structure (SMILES)	% Inhibition [%]
CCCCn1c(SC(C)C)nc2c(c1=O)C1(CCCCC1)Cc1ccccc1-2 [TCMDC-123893]	-5.467
CC1CCC2(CC1)N=C(N)N=C(N)N2OCc1cc2ccccc2c2ccccc12 (stereo not drawn) [TCMDC-131590]	22.45
NC(=O)c1ccc(NCC(=O)Nc2cccc(-c3cccc(-c4nc5ccccc5[nH]4)c3)c2)cc1 [TCMDC-132162]	2.725
CN(CCN1CCC(c2c[nH]c3ccccc23)CC1)C(=O)OCCCCCNC(=O)/C=C/c1ccc(Cl)c(Cl)c1 [TCMDC-139374]	-36.9
O=C(Nc1ccsc1)Nc1cccc(-c2cccc(-c3nc4ccc(F)cc4[nH]3)c2)c1 [TCMDC-133216]	-18.7
COc1ccc(OC)c2c1CCN(C)C2Cc1cccc2ccccc12 (stereo not drawn) [TCMDC-137509]	12.85
Cc1ccc(NC(=O)c2ccc3ncccc3c2)cc1OC1CCN(Cc2ccc(F)cc2)C1 (stereo not drawn) [TCMDC-133759]	-2.086
COC(=O)C(=O)c1c(-c2ccccc2)c(-c2ccc(OC)c(OC)c2)c2c3cc(OC)c(OC)cc3ccn12 [TCMDC-125088]	26.26
C=CCc1cc(Br)ccc1OCCCON1C(N)=NC(N)=NC1(C)C [TCMDC-131341]	13.45
Cc1noc(-c2ccc(NC[C@@H](C)NC[C@H](O)c3cccc(Cl)c3)cc2)n1 [TCMDC-132027]	14.57
COc1cc(OC)cc(-c2nn(-c3ccc([N+](=O)[O-])cc3C#N)c(=S)n2Cc2ccco2)c1 [TCMDC-134715]	75.07
Cc1ccc2ccccc2c1CCCON1C(N)=NC(N)=NC1(C)C [TCMDC-131758]	22.75
Cc1ccc(O)cc1Nc1ccnc2cc(-c3ccccc3)ccc12 [TCMDC-138295]	-25.3
CC(C)c1ccc(CN2CCC(CNC(=O)c3cc(-c4cccc(C(F)(F)F)c4)cs3)C2)cc1 (stereo not drawn) [TCMDC-134435]	101.9
Cc1cccc2nc(-c3ccc(-c4ccc(CN5CCN(CC6CCCN(C)C6)CC5)cc4)s3)[nH]c12.O=C(O)C(F)(F)F (stereo not drawn) [TCMDC-133899]	90.54
CCc1cc2c(Sc3nc4ccccc4[nH]3)ncnc2s1 [TCMDC-124553]	60.6
COc1nc2c(CCN3CC[C@H](NCc4cc(C#N)c5c(c4)OCCO5)[C@H](O)C3)ccnc2cc1F [TCMDC-135968]	5.29
Cc1ccc(CNC(=O)[C@H](Cc2ccccc2)Nc2cc(C)nc(NCc3ccccc3C)n2)cc1 [TCMDC-134905]	48.7
O=C(NCCN1CCCCC1)c1ccc(CNC(=O)c2ccc(O)c(-c3cccc(C(F)(F)F)c3)c2)cc1 [TCMDC-140817]	7.187
CCC(CO)NCC(O)Cn1c2ccc(Br)cc2c2cc(Br)ccc21 (stereo not drawn) [TCMDC-125710]	27.72
Cc1cc(NCCC(=O)NCCOc2ccccc2)nc(NCCOc2ccccc2)n1 [TCMDC-134877]	53.53
COc1ccc(CCN(C)CCOc2ccc(NC(=O)COc3ccc4sc5ccccc5c(=O)c4c3)cc2)cc1OC [TCMDC-132111]	31.27
CSc1cccc(NC(=O)c2cc3ccccc3oc2=O)c1 [TCMDC-123616]	19.07

Structure (SMILES)	% Inhibition [%]
COc1ccc(CNc2nccc3ccc(-c4ccc(N)nc4)cc23)cc1 [TCMDC-133418]	62.64
Cc1cccc(CNc2nc(C)cc(NCCC(=O)Nc3ccccc3)n2)c1 [TCMDC-134885]	25.97
Cc1cc(N[C@@H](CC(C)C)C(=O)NCc2cccc(F)c2)nc(NCCc2ccccc2)n1 [TCMDC-134870]	54.62
O=c1cc(NCCCNCc2cccc(OC(F)(F)C(F)F)c2)[nH]c2ccccc12 [TCMDC-139419]	-24.87
CC(C)COc1ccc2ccccc2c1CNCCCCCCNCc1c(OCC(C)C)ccc2ccccc12 [TCMDC-137972]	129.3
Cc1cccc(CCNC(=O)c2cc(Br)cc(N3CCN(c4ccncc4)CC3)c2)c1 [TCMDC-135149]	-71.81
CN(C)CCCOc1c(C(C)(C)C)cc(-c2cc(C(C)(C)C)c(OCCCN(C)C)c(C(C)(C)C)c2)cc1C(C)(C)C [TCMDC-131822]	59.94
O=C(Nc1cccc(-c2nn3ncccc3c2-c2ccnc(Nc3cccc(-c4cnco4)c3)n2)c1)c1c(F)cccc1F [TCMDC-135550]	-49.22
CCCCCCCCCc1c(C)[nH]c2ccccc2c1=O [TCMDC-137268]	51.45
CC(=O)c1ccc(NC(=O)NNC(=O)c2ccc(CCN3CCC(c4nc(COCC(F)(F)F)c(-c5ccc(F)cc5)o4)CC3)cc2)cc1 [TCMDC-131905]	-7.106
Cc1ccc(Cc2cccc3nc(N)nc(N)c23)cc1 [TCMDC-137730]	-6.399
Cc1cccc2nc(-c3ccc(-c4ccc(CNCCc5ccncc5)cc4)cc3)[nH]c12.O=C(O)C(F)(F)F [TCMDC-132855]	4.84
Cc1ccc(OC2CCN(CCCCC3(C)C(=O)Nc4ccccc43)CC2)cc1 (stereo not drawn) [TCMDC-140795]	-17.97
CCN(CCNC(=O)C1CCN(c2cc(-c3cccc(C)c3)ncn2)CC1)Cc1ccccc1 [TCMDC-124739]	86.1
O=c1[nH]c2ccc(Nc3nccc(NCCc4ccccc4)n3)cc2[nH]1 [TCMDC-136805]	-64.58
O=C(c1cc2cccc([N+](=O)[O-])c2[nH]1)N1CCC(CCN2CCC(c3c[nH]c4ccccc34)CC2)CC1 [TCMDC-139880]	92.61
CCNc1nc(OCC(F)(F)F)nc(N(c2ccccc2)c2ccccc2)n1 [TCMDC-125801]	-11.7
C[C@H](Cc1ccc(OCCCCCCOc2ccc(C[C@@H](C)NC(=O)[C@H](O)c3cccc(Cl)c3)cc2)cc1)NC[C@H](O)c1cccc(Cl)c1 [TCMDC-131571]	-3.505
OC(CNc1ccnc(Nc2cccc(CCN3CCOCC3)c2)n1)c1ccccc1 (stereo not drawn) [TCMDC-136463]	12.7
O=C(Nc1ccc(Cn2ncc(N3CCCNCC3)c(Cl)c2=O)cc1)Nc1cccc(SC(F)(F)F)c1 [TCMDC-133321]	-32.98
CC(C)C[C@@H](/C=N/NC(N)=O)NC(=O)[C@H](CC(C)C)NC(=O)[C@H](CC(C)C)NC(=O)OCc1ccccc1 [TCMDC-139049]	-49.58
CCN(CC)CCCC(C)Nc1ccnc2ccc(OC)cc12.Cl.O (stereo not drawn) [TCMDC-123888]	15.61
CN(/N=C/c1ccc(Cl)cc1)c1nc(NCCc2ccc(O)cc2)nc(N2CCNCC2)n1 [TCMDC-138544]	44.17

Structure (SMILES)	% Inhibition [%]
CCC[C@@H]([C@@H](CC1CCC(C)CC1)C(=O)N[C@@H](CCCCNC(=O)c1ccccn1)C(=O)Nc1nccs1)N(O)C=O (stereo partly drawn) [TCMDC-138151]	22.92
COc1ccc(C(=O)Nc2cc(Br)c3c(c2)CNCC3)cc1Br [TCMDC-139727]	19.9
N#Cc1ccc2c(c1)CCN(CCC1CCC(NC(=O)/C=C/c3ccc4ccccc4c3)CC1)CC2 (stereo not drawn) [TCMDC-139779]	-26.43
COc1ccc(-c2nc(NC(=O)CS(=O)(=O)c3ccc(F)cc3)sc2C)cc1 [TCMDC-123523]	53.6
COc1ccc2nccc([C@@H](O)CN3CCC(NCc4cc5ccc(Cl)cc5[nH]4)CC3)c2c1 [TCMDC-140694]	96.18
COc1ccc(S(=O)(=O)Nc2cc(Br)cc3c2OCCC3)cc1N1CCN(C(=O)C(Cl)(Cl)Cl)CC1 [TCMDC-139661]	-19.32
COc1cccc(NC(=O)NC2CCN(CCCCCNC(=O)/C=C/c3ccc(Cl)c(Cl)c3)CC2)c1 [TCMDC-139388]	31.25
CCCNCc1ccc(-c2ccc(CN(Cc3cnc(C)cn3)C(=O)/C=C/c3ccccc3C)cc2)nc1 [TCMDC-141545]	35.86
Cc1cc(OC(C)C(=O)N2CCc3ccccc32)ccc1Cl (stereo not drawn) [TCMDC-123696]	25.65
COc1cccc2c(C)cc(NCc3ccc(Cl)cc3)nc12 [TCMDC-125774]	-17.6
CCCCOc1ccc(-n2c(Nc3ccccc3)nc3cc(S(N)(=O)=O)ccc32)cc1 [TCMDC-135489]	-3.968
Fc1ccc2nc(-c3ccc(-c4ccc(CNCCc5ccncc5)cc4)s3)[nH]c2c1 [TCMDC-132848]	-14.58
CCCN1CCN(CC(O)CNC(=O)Nc2ccc(Br)cc2)CC1 (stereo not drawn) [TCMDC-134638]	9.49
N#Cc1ccc2c(c1)CCN(CCC1CCC(NC(=O)Nc3ccncc3)CC1)C2 (stereo not drawn) [TCMDC-139300]	-15.77
c1ccc(CNc2nc(NCCc3cnc[nH]3)nc(N3CCCC4CCCCC43)n2)cc1 (stereo not drawn) [TCMDC-139742]	0.6761
c1ccc(-c2cc(NCCCCCCCCNc3cc(-c4ccccc4)nc4ccccc34)c3ccccc3n2)cc1 [TCMDC-137983]	96.95
O=C(NCCCCN1CC=C(c2ccc3c(c2OCC2CC2)CCCC3)CC1)c1ccc(-c2ccc(C(F)(F)F)cc2)cc1 [TCMDC-138758]	-36.04
COc1ccc(-c2nc3cccnc3n2CC(=O)Nc2c(C)cc(C)cc2C)c(OC)c1 [TCMDC-135284]	61.51
COc1ccc(N(c2nc(-c3cc(Cl)ccc3Cl)cs2)C2CCNCC2)cc1 [TCMDC-136654]	103.4
Cc1cc(N[C@@H](CC(C)C)C(=O)NCCc2ccccc2)nc(NCC2CCCCC2)n1 [TCMDC-134920]	-75.82
CN(C)CCCOC(=O)c1cc2cc(-c3ccccc3)ccc2n1S(=O)(=O)Cc1ccccc1 [TCMDC-139121]	46.9
CCOc1ccc2ccccc2c1C(=O)Nc1cc(C)nn1-c1nc(C)cc(=O)[nH]1 [TCMDC-124946]	-19.22
Cc1cc2c(cc1C(F)(F)F)N(C(=O)Nc1ccc(C(=O)NC3CCN(Cc4ccccc4)C3)cc1)CC2 (stereo not drawn) [TCMDC-139871]	23.78
